Our source for the binding signal values is paper PMC7862700, “An all-to-all approach to the identification of sequence-specific readers for epigenetic DNA modifications on cytosine”.

What all share (test): DAPPL (digital affinity profiling via proximity ligation, sequencing); 10 mM Tris-HCl pH 7.5, 50 mM NaCl, 1 mM DTT, 4% glycerol, room temperature, 30 min; GST-TFs on glutathione beads, 16-mer random dsDNA library, 0.1% formaldehyde crosslink after washing; high values mean tight binding
One test addresses T1, FLI1 (Homo sapiens, UniProt Q01543 1-452).
T1 sequence: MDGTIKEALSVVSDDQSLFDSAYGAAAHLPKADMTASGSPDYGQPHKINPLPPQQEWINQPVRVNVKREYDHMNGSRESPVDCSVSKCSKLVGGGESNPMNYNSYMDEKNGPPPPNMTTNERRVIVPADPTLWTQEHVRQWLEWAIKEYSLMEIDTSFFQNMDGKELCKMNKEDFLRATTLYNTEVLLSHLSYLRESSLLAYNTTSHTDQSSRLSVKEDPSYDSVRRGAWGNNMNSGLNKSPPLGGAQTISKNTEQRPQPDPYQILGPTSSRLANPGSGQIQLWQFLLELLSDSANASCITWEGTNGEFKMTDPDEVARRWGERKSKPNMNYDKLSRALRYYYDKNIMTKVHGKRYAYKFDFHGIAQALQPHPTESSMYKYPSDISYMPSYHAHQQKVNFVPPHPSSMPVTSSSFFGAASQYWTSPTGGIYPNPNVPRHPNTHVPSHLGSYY
The note with it: protein: recombinant; tags: N-terminal GST; dsDNA, one strand shown. In outline: (§1)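 Each value of binding signal is a hexamer's read frequency for a factor divided by the same hexamer's frequency in the tag-only sample. Barcoded, bead-captured GST fusions of human transcription factors made in yeast were pooled with that sample and incubated with 200 nmole of a random double-stranded 16-mer DNA library in Tris/NaCl/DTT/glycerol buffer at room temperature for 30 min. Washing, 0.1% formaldehyde crosslinking, proximity ligation, PCR and Illumina NextSeq500 sequencing followed.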

Another test deals with T2, SPIC (Homo sapiens, UniProt Q8N5J4 1-248).
T2 sequence: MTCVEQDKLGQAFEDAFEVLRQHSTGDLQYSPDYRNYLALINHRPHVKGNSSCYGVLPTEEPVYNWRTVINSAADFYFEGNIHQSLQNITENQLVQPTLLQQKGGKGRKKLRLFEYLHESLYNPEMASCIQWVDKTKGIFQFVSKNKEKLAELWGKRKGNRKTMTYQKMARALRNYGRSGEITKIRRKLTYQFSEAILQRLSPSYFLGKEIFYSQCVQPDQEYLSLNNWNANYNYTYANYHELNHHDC
The note with it: protein: recombinant; tags: N-terminal GST; dsDNA, one strand shown. In outline: as §1

The next test has as its target T3, ETV2 (Homo sapiens, UniProt O00321 1-342).
T3 sequence: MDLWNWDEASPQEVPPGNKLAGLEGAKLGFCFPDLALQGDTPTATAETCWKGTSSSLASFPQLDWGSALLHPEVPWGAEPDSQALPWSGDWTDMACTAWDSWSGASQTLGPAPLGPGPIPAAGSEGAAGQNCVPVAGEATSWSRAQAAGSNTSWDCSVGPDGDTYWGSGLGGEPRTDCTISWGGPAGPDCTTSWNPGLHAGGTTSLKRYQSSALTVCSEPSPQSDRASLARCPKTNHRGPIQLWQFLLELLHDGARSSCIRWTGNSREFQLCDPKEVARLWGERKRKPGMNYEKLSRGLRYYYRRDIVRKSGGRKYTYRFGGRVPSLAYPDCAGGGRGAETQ
The following applies: protein: recombinant; tags: N-terminal GST; dsDNA, one strand shown. The procedure, abridged:
as §1

A further test has as its target CRX (Homo sapiens, UniProt O43186 1-299). The following applies: protein: recombinant; tags: N-terminal GST; dsDNA, one strand shown. In outline: as §1
Another test addresses T4, ETV3L (Homo sapiens, UniProt Q6ZN32 1-361).
T4 sequence: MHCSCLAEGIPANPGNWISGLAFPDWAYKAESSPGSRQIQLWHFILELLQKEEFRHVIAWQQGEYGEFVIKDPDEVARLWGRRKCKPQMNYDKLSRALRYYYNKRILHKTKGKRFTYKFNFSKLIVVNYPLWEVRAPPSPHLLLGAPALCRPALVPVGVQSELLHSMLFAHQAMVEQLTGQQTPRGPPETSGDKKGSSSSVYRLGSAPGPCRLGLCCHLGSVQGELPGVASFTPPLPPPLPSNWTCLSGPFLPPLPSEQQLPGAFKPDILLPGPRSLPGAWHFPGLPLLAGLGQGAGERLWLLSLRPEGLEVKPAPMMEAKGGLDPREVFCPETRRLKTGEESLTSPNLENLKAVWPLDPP
The following applies: protein: recombinant; tags: N-terminal GST; dsDNA, one strand shown. The procedure, abridged:
as §1

Another test has as its target T5, ETV7 (Homo sapiens, UniProt Q9Y603 1-341).
T5 sequence: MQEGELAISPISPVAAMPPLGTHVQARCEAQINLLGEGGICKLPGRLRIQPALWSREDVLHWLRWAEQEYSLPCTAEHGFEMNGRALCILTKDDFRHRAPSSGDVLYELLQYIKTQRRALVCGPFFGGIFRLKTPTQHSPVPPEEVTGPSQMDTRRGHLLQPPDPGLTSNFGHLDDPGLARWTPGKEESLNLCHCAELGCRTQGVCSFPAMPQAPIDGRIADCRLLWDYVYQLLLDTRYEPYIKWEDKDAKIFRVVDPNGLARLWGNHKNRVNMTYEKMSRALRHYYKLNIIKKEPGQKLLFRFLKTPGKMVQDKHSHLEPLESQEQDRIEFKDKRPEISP
The note with it: protein: recombinant; tags: N-terminal GST; dsDNA, one strand shown. The procedure, abridged:
as §1

In another test the target is HSF1 (Homo sapiens, UniProt Q00613 1-529). The note with it: protein: recombinant; tags: N-terminal GST; chain copies: 3; dsDNA, one strand shown. In outline:
as §1

The next test has as its target SPI1 (Homo sapiens, UniProt P17947 1-270). The note with it: protein: recombinant; tags: N-terminal GST; dsDNA, one strand shown. The procedure, abridged: as §1
Another test deals with T6, ELK3 (Homo sapiens, UniProt P41970 1-407).
T6 sequence: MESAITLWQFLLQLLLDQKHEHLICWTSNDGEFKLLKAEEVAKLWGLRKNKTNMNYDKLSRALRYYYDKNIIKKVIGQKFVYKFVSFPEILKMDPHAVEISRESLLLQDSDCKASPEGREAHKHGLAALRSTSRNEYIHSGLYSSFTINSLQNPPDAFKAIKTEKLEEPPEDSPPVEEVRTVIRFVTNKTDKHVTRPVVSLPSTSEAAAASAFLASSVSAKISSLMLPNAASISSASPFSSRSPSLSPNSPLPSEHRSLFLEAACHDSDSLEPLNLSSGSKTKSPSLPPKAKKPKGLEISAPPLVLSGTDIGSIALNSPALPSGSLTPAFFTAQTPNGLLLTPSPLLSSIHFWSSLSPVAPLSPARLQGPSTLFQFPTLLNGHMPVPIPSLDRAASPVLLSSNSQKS
The following applies: protein: recombinant; tags: N-terminal GST; dsDNA, one strand shown. The procedure, abridged: as §1

Another test addresses T7, ELK4 (Homo sapiens, UniProt P28324-2 1-405).
T7 sequence: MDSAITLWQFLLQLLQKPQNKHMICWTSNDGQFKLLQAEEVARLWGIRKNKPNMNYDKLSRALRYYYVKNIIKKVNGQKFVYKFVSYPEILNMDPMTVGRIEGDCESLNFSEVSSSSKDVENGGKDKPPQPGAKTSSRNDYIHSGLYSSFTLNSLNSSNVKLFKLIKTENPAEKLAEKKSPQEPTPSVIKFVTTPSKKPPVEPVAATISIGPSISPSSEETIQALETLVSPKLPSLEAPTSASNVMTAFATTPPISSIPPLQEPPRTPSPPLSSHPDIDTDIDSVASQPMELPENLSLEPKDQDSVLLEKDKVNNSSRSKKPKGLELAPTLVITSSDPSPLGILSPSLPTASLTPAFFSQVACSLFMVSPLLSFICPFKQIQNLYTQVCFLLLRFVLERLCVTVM
The note with it: protein: recombinant; tags: N-terminal GST; dsDNA, one strand shown. In outline:
as §1

A further test concerns the target T8, ELF5 (Homo sapiens, UniProt Q9UKW6-2 1-255).
T8 sequence: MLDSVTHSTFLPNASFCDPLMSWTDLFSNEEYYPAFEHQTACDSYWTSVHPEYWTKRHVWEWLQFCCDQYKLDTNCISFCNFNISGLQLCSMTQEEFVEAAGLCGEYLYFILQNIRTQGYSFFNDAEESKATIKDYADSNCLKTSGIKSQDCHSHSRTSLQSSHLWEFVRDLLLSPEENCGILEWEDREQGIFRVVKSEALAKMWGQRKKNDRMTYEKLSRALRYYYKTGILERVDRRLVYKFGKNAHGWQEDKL
The following applies: protein: recombinant; tags: N-terminal GST; dsDNA, one strand shown. In outline: as §1

For another test, the target named is ETV6 (Homo sapiens, UniProt P41212 1-452). The note with it: protein: recombinant; tags: N-terminal GST; dsDNA, one strand shown. The procedure, abridged: as §1
The next test concerns the target T9, GABPA (Homo sapiens, UniProt Q06546 1-454).
T9 sequence: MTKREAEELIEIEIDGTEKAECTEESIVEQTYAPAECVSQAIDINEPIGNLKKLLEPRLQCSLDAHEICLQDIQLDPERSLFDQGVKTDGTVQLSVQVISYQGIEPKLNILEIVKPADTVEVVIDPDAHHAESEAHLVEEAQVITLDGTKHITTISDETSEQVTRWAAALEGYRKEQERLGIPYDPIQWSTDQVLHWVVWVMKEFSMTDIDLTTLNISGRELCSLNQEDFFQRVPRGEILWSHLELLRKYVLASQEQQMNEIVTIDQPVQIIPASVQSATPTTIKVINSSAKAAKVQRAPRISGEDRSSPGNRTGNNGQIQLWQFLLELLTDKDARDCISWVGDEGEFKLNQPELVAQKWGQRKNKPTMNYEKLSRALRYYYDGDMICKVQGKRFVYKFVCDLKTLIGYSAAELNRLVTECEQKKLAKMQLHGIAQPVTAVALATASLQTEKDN
The note with it: protein: recombinant; tags: N-terminal GST; dsDNA, one strand shown. The procedure, abridged:
as §1

The target of the next test is ELF1 (Homo sapiens, UniProt P32519 1-619). The note with it: protein: recombinant; tags: N-terminal GST; dsDNA, one strand shown. In outline:
as §1

The target in the next test is T10, ERF (Homo sapiens, UniProt P50548 1-548).
T10 sequence: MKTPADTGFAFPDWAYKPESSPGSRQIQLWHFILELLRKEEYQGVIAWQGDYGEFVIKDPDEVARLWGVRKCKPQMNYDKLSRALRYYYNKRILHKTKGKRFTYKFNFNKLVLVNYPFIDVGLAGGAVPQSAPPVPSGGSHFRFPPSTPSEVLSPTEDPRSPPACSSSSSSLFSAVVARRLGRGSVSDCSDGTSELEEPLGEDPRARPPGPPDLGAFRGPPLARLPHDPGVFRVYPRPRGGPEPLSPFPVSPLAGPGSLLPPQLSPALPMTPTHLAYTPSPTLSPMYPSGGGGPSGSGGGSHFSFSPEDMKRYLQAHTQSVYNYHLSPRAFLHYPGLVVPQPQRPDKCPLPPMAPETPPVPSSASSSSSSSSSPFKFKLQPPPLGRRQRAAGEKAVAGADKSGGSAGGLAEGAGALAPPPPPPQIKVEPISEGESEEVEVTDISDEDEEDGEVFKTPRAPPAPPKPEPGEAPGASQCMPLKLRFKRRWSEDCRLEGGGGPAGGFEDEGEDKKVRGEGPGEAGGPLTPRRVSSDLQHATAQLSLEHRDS
The note with it: protein: recombinant; tags: N-terminal GST; dsDNA, one strand shown. In outline: as §1

A further test deals with T11, ETS2 (Homo sapiens, UniProt P15036 1-469).
T11 sequence: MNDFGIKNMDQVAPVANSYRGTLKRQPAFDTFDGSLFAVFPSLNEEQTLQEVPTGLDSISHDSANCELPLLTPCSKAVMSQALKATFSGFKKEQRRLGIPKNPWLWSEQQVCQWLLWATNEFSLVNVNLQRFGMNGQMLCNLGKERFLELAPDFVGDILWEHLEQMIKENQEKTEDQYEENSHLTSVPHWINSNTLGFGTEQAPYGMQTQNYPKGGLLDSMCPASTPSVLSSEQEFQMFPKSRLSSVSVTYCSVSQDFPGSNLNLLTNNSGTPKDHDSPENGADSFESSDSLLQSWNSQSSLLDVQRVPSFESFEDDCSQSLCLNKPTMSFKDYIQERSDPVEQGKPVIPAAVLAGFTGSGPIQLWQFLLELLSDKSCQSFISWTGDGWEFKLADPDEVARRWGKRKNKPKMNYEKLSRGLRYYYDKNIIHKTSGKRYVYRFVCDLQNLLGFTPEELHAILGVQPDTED
The following applies: protein: recombinant; tags: N-terminal GST; dsDNA, one strand shown. The procedure, abridged: as §1

ELF1, sequence (P32519 whole entry): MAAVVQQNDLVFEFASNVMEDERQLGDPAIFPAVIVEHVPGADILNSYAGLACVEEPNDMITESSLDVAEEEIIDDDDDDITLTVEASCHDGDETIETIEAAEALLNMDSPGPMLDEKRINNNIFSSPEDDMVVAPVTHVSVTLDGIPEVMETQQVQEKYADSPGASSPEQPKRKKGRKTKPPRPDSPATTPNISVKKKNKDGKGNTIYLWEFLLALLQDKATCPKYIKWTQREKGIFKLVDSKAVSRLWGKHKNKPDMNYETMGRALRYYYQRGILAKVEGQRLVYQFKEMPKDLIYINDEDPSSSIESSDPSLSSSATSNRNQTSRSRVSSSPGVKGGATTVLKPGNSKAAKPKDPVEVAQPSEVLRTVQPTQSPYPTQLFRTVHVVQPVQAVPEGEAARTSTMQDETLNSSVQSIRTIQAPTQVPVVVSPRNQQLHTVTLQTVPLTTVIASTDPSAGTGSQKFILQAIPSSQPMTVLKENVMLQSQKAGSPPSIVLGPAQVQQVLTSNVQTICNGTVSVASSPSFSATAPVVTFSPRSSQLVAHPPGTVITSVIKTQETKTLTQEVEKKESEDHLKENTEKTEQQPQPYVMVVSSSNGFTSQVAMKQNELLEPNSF
ETV6, sequence (P41212 whole entry): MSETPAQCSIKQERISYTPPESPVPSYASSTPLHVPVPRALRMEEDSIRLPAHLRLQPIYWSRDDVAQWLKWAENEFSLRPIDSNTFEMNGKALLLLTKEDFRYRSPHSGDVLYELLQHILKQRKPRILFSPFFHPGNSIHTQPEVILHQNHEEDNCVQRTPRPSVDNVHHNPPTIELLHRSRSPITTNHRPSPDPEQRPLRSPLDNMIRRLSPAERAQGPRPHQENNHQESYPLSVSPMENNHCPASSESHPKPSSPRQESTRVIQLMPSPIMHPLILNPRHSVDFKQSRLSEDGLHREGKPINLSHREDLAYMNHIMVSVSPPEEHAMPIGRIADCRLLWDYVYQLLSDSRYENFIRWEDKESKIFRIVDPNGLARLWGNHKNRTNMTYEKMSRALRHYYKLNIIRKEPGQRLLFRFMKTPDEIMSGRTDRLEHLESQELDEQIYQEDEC
CRX, sequence (O43186 whole entry): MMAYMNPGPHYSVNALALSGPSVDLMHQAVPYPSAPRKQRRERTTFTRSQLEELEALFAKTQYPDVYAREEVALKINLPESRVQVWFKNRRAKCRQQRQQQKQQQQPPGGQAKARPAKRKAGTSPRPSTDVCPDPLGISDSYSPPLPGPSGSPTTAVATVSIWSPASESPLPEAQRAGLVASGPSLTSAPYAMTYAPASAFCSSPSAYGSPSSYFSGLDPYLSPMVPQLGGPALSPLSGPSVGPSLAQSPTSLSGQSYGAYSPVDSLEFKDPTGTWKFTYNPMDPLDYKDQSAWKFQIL
HSF1, sequence (Q00613 whole entry): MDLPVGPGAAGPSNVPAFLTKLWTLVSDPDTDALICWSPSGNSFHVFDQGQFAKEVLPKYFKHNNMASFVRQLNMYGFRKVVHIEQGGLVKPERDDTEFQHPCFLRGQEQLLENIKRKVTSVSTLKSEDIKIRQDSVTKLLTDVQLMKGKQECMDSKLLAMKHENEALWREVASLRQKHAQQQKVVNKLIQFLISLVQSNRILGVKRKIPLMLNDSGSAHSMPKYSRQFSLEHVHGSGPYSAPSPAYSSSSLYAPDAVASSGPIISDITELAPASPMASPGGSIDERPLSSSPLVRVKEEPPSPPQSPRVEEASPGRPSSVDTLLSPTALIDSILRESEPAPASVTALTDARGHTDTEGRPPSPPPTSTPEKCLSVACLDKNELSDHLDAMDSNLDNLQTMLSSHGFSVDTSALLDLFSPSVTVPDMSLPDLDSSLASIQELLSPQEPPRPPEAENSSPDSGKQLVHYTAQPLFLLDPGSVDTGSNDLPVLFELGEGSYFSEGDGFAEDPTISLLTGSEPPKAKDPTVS

As to TCGTTA, the binding signal is 1 fold enrichment (6-mer frequency, TF over GST control) with FLI1; 1.02 fold enrichment (6-mer frequency, TF over GST control) in the test with SPIC; 1.08 fold enrichment (6-mer frequency, TF over GST control) in the test with ETV2; 1.1 fold enrichment (6-mer frequency, TF over GST control) with CRX; 1.01 fold enrichment (6-mer frequency, TF over GST control) with ETV3L; 1.06 fold enrichment (6-mer frequency, TF over GST control) with ETV7.

Turning to AGGTTC, the binding signal in the test with HSF1 is 1.18 fold enrichment (6-mer frequency, TF over GST control).

With AGTTGC, the binding signal in the test with FLI1 is 1.04 fold enrichment (6-mer frequency, TF over GST control); with SPI1 it was 1.07 fold enrichment (6-mer frequency, TF over GST control); with ELK3, 1.03 fold enrichment (6-mer frequency, TF over GST control); with ELK4, 1.02 fold enrichment (6-mer frequency, TF over GST control); with ETV3L, 1.01 fold enrichment (6-mer frequency, TF over GST control); with ETV7, 1.11 fold enrichment (6-mer frequency, TF over GST control). Also, the binding signal is 1.02 fold enrichment (6-mer frequency, TF over GST control) with ELF5 and 1.03 fold enrichment (6-mer frequency, TF over GST control) with ETV6.

ACAAAG: the binding signal was 1.04 fold enrichment (6-mer frequency, TF over GST control) with FLI1; 1.03 fold enrichment (6-mer frequency, TF over GST control) in the test with GABPA; 1.02 fold enrichment (6-mer frequency, TF over GST control) with ELF1; 1.04 fold enrichment (6-mer frequency, TF over GST control) with ELK3; 1.01 fold enrichment (6-mer frequency, TF over GST control) with ERF; 1.01 fold enrichment (6-mer frequency, TF over GST control) with ETS2. For the same sequence, the binding signal in the test with ETV7 was 1.01 fold enrichment (6-mer frequency, TF over GST control).
